13 compounds from PubChem BioAssay (NCATS) can be followed below.

Several values for one entry are separate records, joined by “and”; a condition that tells them apart may be missing. Equal entries are not always repeated. Results filed as inconclusive are left out. A structure can be active in one record and inactive in another. Activity calls are given as the source filed them. Unless noted, the call rests on the fitted dose curve; in most records, active means well fitted curve in the direction sought with a large enough effect; inconclusive means small, poorly fitted or top-dose-only effect, or another doubt; inactive means no such curve, though single readings can be large; an effect the other way counts as inactive or inconclusive.

In one test the test system is WaGa. Briefly: qHTS assay to identify novel small-molecules to repurpose for Merkel cell carcinoma treatment (AID 1296009). Further: nearly all actives have a fitted effect of over 60% in size. Further: potency means the concentration at half of the fitted maximal effect. The following applies: MCC and control cell lines, CellTiter-Glo viability, 72 h; series mostly up to 46 µM. In a few lines: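 Dose-response viability screen; 72 hr exposure at 37 degree celsius; CellTiter-Glo added, 10 min room temperature, luminescence read; RLUs scaled between no-cell and DMSO wells.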
Background: qHTS replaces the single test concentration by a dilution series.

The test system of the next test is C33A. Kind of test: Primary qHTS to identify gynecologic anti-cancer compounds using libraries of approved drugs and bioactive compounds (AID 1345084). Further: nearly all actives have a fitted effect of over 55% in size. Further: potency means the concentration at half of the fitted maximal effect. The following applies: Gynecologic cancer cell panel viability, ATPlite luminescence, 48 h; series mostly up to 57.5 µM. In a few lines: (§1)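 48 h compound exposure at 37 C, 5% CO2; five-point qHTS. ATPlite luminescence readout of cell ATP.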

Another test concerns CASKI. Described as above. Particulars: Gynecologic cancer cell panel viability, ATPlite luminescence, 48 h; series mostly up to 57.5 µM. The essentials: as §1
For orientation: ATP-based viability assays read luminescence as a measure of living cells.

A further test concerns Es-2. The description is as above. The following applies: Gynecologic cancer cell panel viability, ATPlite luminescence, 48 h; series mostly up to 57.5 µM. In a few lines:
as §1

Another test relates to HeLa. The test is described as above. Particulars: Gynecologic cancer cell panel viability, ATPlite luminescence, 48 h; series mostly up to 57.5 µM. The essentials:
as §1

The subject of another test is Hek293T. The test is described as above. Particulars: Gynecologic cancer cell panel viability, ATPlite luminescence, 48 h, control line for the selectivity index; series mostly up to 57.5 µM. In a few lines: as §1
The subject of another test is JEG-3. Described as above. The following applies: Gynecologic cancer cell panel viability, ATPlite luminescence, 48 h; series mostly up to 57.5 µM. The essentials: as §1
For another test, the system named is OV90. The test is described as above. The following applies: Gynecologic cancer cell panel viability, ATPlite luminescence, 48 h; series mostly up to 57.5 µM. The essentials:
as §1

Another test concerns PA-1. Described as above. The following applies: Gynecologic cancer cell panel viability, ATPlite luminescence, 48 h; series mostly up to 57.5 µM. The essentials:
as §1

Another test has as its system SKOV3. Described as above. Particulars: Gynecologic cancer cell panel viability, ATPlite luminescence, 48 h; series mostly up to 57.5 µM. In a few lines: as §1
A further test concerns Tov-21-G. The test is described as above. Particulars: Gynecologic cancer cell panel viability, ATPlite luminescence, 48 h; series mostly up to 57.5 µM. In a few lines:
as §1

In a further test the test system is Tov112D. The description is as above. Particulars: Gynecologic cancer cell panel viability, ATPlite luminescence, 48 h; series mostly up to 57.5 µM. In a few lines: as §1
A short description of test [1]: Drug repurposing screens with cells derived from glioblastoma tumor samples (AID 1345199). Further: nearly all actives have a fitted effect of over 40% in size. Further: potency means the concentration at half of the fitted maximal effect. On activity, negative = cell killing: on the % scale 0 is the no-effect control and ±100 the full control effect. Particulars: GBM patient neurospheres viability, ATP luminescence, 48 h. The essentials: (§2)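 Primary testing used CD133+ neurospheres from four GBM patients, seven concentrations, 48 h exposure and ATP-based viability; confirmation added three slower-growing patient lines.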
For the next test, the system named is astro. Described as above. Particulars: viability, ATP luminescence, 48 h; series mostly up to 45.9 µM. The essentials: as §2
The target in test [2] is Nuclear receptor subfamily 1 group I member 2 (Rattus norvegicus) (UniProt Q9R1A7). Briefly: qHTS assay for small molecule activators of the rat pregnane X receptor (rPXR) signaling pathway (AID 651751; call rule not given here; further: 0% is about no effect). Particulars: rPXR reporter cells, luciferase (One-Glo), 24 h.
Nuclear receptor subfamily 1 group I member 2 (Rattus norvegicus), sequence (Q9R1A7 whole entry, looked up): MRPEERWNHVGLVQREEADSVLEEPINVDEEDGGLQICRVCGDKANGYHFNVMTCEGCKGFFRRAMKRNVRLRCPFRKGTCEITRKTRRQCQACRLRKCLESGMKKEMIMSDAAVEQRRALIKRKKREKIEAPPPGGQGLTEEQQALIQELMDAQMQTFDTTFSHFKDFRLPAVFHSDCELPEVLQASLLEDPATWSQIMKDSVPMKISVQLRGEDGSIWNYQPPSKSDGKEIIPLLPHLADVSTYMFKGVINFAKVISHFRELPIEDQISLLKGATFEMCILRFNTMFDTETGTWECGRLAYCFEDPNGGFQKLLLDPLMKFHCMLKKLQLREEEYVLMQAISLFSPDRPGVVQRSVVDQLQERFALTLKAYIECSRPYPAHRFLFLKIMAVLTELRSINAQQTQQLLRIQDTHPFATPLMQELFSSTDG
Test [3] in a line: qHTS assay for small molecule activators of the human pregnane X receptor (PXR) signaling pathway (AID 720659; call rule not given here; further: 0% is about no effect).
For the next test, the system named is CAOV3. Kind of test: Primary qHTS to identify gynecologic anti-cancer compounds using libraries of approved drugs and bioactive compounds (AID 1345084). Further: nearly all actives have a fitted effect of over 55% in size. Further: potency means the concentration at half of the fitted maximal effect. The following applies: Gynecologic cancer cell panel viability, ATPlite luminescence, 48 h; series mostly up to 57.5 µM. In a few lines: as §1
Where [4] appears, read: at 45.9 µM (top of the series), tumour line B.
[5] abbreviates: at 45.9 µM (top of the series), tumour line D.
[6] abbreviates: at 46.1 µM (top of the series), tumour line C.
Setting [7] is: at 46 µM (top of the series), tumour line A.

On to `COc1ccc(C2(C#N)CCC(C(=O)O)CC2)cc1OC1CCCC1` (centres undefined), for which the Potency result in the test with WaGa, in the test with C33A, in the test with CASKI, in the test with Es-2, with HeLa and in the test on Hek293T was “inactive” throughout. Besides, the Potency entry with JEG-3, in the test on OV90, in the test on PA-1, in the test on SKOV3, in the test with Tov-21-G and in the test with Tov112D was “inactive” each time. In the test with astro, the Potency result was “inactive”. Besides, the activity, negative = cell killing is -12.3% (inactive) in test [1] (setting [4]), -10.6% (inactive) in test [1] (setting [5]) and -18.3% (inactive) in [1] (setting [6]).

With `CCC(C)(Oc1ccc(C2(c3ccc(OC(C)(CC)C(=O)O)cc3)CCCCC2)cc1)C(=O)O` (centres undefined), the Potency entry in the test on WaGa, with C33A, in the test with CASKI, with Es-2, with HeLa and in the test on Hek293T was “inactive” throughout. For the same compound, the Potency result with JEG-3, with OV90, in the test on PA-1, with SKOV3, in the test on Tov-21-G and in the test with Tov112D was “inactive” throughout. For the same compound, in the test with astro, the Potency entry is “inactive”. Further, the activity, negative = cell killing in [1] (setting [4]) is -15.2% (inactive); in test [1] (setting [5]), -12.5% (inactive); in test [1] (setting [7]), -6.69% (inactive); in test [1] (setting [6]) it was -24.8% (inactive).

`Nc1ccc(S(N)(=O)=O)cc1`: the Potency result with WaGa, with C33A, with CASKI, in the test with Es-2, in the test with HeLa and in the test on Hek293T was “inactive” throughout. Further, the Potency entry in the test with JEG-3, with OV90, in the test with PA-1, in the test on Tov-21-G, with Tov112D and in the test with astro was “inactive” each time. For the same compound, the activity, negative = cell killing is -13.5% (inactive) in test [1] (setting [4]), -7.18% (inactive) in test [1] (setting [5]), -12.5% (inactive) in test [1] (setting [7]) and 10.5% (inactive) in [1] (setting [6]). In test [2], the max response was 5.05% (inactive). Moreover, the outcome in test [3] was inactive.

Consider `CNC[C@H](O)c1ccc(O)c(O)c1`, for which the Potency entry in the test with WaGa, in the test with C33A, with CASKI, in the test with Es-2, in the test on HeLa and with Hek293T was “inactive” each time. In addition, the Potency result in the test with JEG-3, in the test on OV90, with PA-1, in the test on SKOV3, with Tov-21-G and with Tov112D was “inactive” throughout. In addition, the Potency entry in the test with astro is “inactive”. The max response in test [2] is 0.58% (inactive). Moreover, the outcome in [3] was inactive.

On to `O=C(O)c1cccnc1Nc1cccc(C(F)(F)F)c1`, for which the Potency result in the test on WaGa, in the test on C33A, in the test on CASKI, in the test on Es-2, in the test with Hek293T and with JEG-3 was “inactive” each time. Also, the Potency entry with PA-1, with SKOV3, in the test with Tov-21-G and with Tov112D was “inactive” throughout. Further, the activity, negative = cell killing in test [1] (setting [4]) is -15.9% (inactive); in test [1] (setting [5]) it was -4.12% (inactive).

With `CCC[C@@H]1C[C@@H](C(=O)N[C@@H]([C@H]2O[C@H](SC)[C@H](O)[C@@H](O)[C@H]2O)[C@@H](C)O)N(C)C1`, the Potency result in the test on WaGa, in the test on C33A, in the test with CASKI, in the test on Es-2, in the test with HeLa and in the test on Hek293T was “inactive” throughout. Further, the Potency result in the test with JEG-3, with OV90, in the test on PA-1, with Tov-21-G, with Tov112D and with astro was “inactive” in each case. Further, the activity, negative = cell killing was -4.01% (inactive) in [1] (setting [4]), 5.06% (inactive) in test [1] (setting [5]), -2.05% (inactive) in [1] (setting [7]) and 3.06% (inactive) in [1] (setting [6]).

Take `CN1CCC(=C2c3ccccc3CCc3sccc32)CC1`: the Potency entry with WaGa, with CASKI, with Es-2, with HeLa, with Hek293T and with JEG-3 was “inactive” in each case. Moreover, the Potency result in the test with PA-1, with Tov-21-G and with Tov112D was “inactive” each time. For the same compound, in [1] (setting [6]), the activity, negative = cell killing was 4.48% (inactive). The Potency was 3.98 µM (active) in test [1] (tumour line A) and 12.6 µM (active) in test [1] (tumour line D).

As for `COc1c(O)cc2c(c1O)[C@@H]1O[C@H](CO)[C@@H](O)[C@H](O)[C@H]1OC2=O`, the Potency result in the test on WaGa, with CASKI, in the test with Es-2, in the test on HeLa, with Hek293T and in the test on JEG-3 was “inactive” in each case. The Potency entry with OV90, with PA-1, in the test on SKOV3, in the test with Tov-21-G, with Tov112D and in the test on astro was “inactive” throughout. For the same compound, the activity, negative = cell killing is -10.5% (inactive) in test [1] (at 20 µM (top of the series), tumour line C); -10.4% (inactive) in test [1] (at 21.2 µM (top of the series), tumour line B); -25.7% (inactive) in [1] (at 21.2 µM (top of the series), tumour line D).

Regarding `Cc1ccc(NC(=O)c2ccc(CN3CCN(C)CC3)cc2)cc1Nc1nccc(-c2cccnc2)n1`, the Potency result in the test on WaGa, in the test with C33A, in the test on CASKI and in the test on HeLa was “inactive” in each case. Besides, the Potency is 35.5 µM (active) in the test with OV90; 25.1 µM (active) in the test on PA-1; 12.6 µM (active) in test [1] (tumour line A); 20 µM (active) in test [1] (tumour line B); 12.6 µM (active) in test [1] (tumour line D); 20 µM (active) with astro. Also, the activity, negative = cell killing in [1] (setting [6]) was 17.6% (inactive).

Consider `CC1(C)NC(=O)N(c2ccc([N+](=O)[O-])c(C(F)(F)F)c2)C1=O`, for which the Potency entry with WaGa, in the test with C33A, in the test with CASKI, in the test on Es-2, with HeLa and with Hek293T was “inactive” in each case. Further, the Potency entry in the test with JEG-3, in the test on OV90, in the test on PA-1, with SKOV3, in the test with Tov-21-G and in the test on Tov112D was “inactive” throughout. Also, the max response in [2] was -9.05% (inactive). For the same compound, the compound was called inactive in test [3].

As to `CCCCCCCCOc1ccccc1C(=O)Nc1ccc(C(=O)OCC[N+](C)(CC)CC)cc1`, the Potency is 29.9 µM (active) with WaGa, 14.1 µM (active) in test [1] (tumour line A) and 17.8 µM (active) in test [1] (tumour line B). The Potency result with C33A, in the test with Es-2, with HeLa, with Hek293T, with JEG-3 and in the test with OV90 was “inactive” each time. Moreover, the Potency result with Tov-21-G and in the test with Tov112D was “inactive” in each case. Also, the activity, negative = cell killing in test [1] (setting [6]) is -98.5% (inactive).

Regarding `CCN(CC)C(=S)SSC(=S)N(CC)CC`, the Potency in the test with WaGa was 0.935 µM (active); in the test with CAOV3, 7.08 µM (active); in the test on CASKI, 35.5 µM (active) and inactive; with Es-2 it was 15.8 µM (active); with Hek293T, 8.91 µM (active); with JEG-3 it was 28.2 µM (active). The Potency was 4.47 µM (active) in the test on OV90; 631 nM (active) and 1.41 µM (active) in the test on SKOV3; 63.1 µM (active) in the test with astro. The Potency entry in the test on HeLa was “inactive”. Further, the max response in [2] is -4.1% (inactive).

On to `CN(C)CCCC1(c2ccc(F)cc2)OCc2cc(C#N)ccc21` (centres undefined), for which the Potency result in the test on WaGa, in the test with C33A, in the test on Es-2, in the test on HeLa, in the test with Hek293T and in the test on JEG-3 was “inactive” each time. Further, the Potency result in the test on PA-1, in the test on SKOV3, in the test on Tov-21-G and with Tov112D was “inactive” throughout.
